Data reported in PubChem BioAssay (NCI).
Several values for one entry are separate records, joined by “and”; a condition that tells them apart may be missing. Identical values can stand only once. About 79,000 compounds went through this panel and 15% of them were active in at least one assay; those are over-represented in the sample as a whole. Cut-off read from the data, not from the text of the source: active = growth inhibition above about 70%; inactive = the rest.

What was measured:
[1] = NCI Yeast Anticancer Drug Screen. Data for the rad50 strain (AID 155);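 note: 0% = growth of vehicle-only cultures of the same strain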; settings: S. cerevisiae rad50 strain growth inhibition; at 50.0 µM; stronger effect = higher value
Summary of the method: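 DNA repair mutant yeast, compound exposure, growth read-out; inhibition is taken relative to vehicle.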

[2] = NCI Yeast Anticancer Drug Screen. Data for the mec2-1 strain (AID 157); settings: S. cerevisiae mec2-1 strain, at 50.0 µM, stronger effect = higher value
Summary of the method: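 Test agents were screened against the mec2-1 yeast strain, with defined DNA repair or cell cycle alteration. Growth was scored as inhibition against vehicle-only controls.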

[3] = NCI Yeast Anticancer Drug Screen. Data for the sgs1 mgt1 strain (AID 161);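 note: 0% = growth of cultures given vehicle only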; settings: S. cerevisiae sgs1 mgt1 strain, at 50.0 µM, stronger effect = higher value
Summary of the method: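 Mutant yeast exposed to compound; growth scored against vehicle-only wells.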

[4] = NCI Yeast Anticancer Drug Screen. Data for the cln2 rad14 strain (AID 165);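 note: 0% = growth equal to vehicle treated cultures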; settings: S. cerevisiae cln2 rad14 strain, at 50.0 µM, stronger effect = higher value
Summary of the method: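 Growth of compound-exposed yeast (cln2 rad14 genotype) measured and expressed as inhibition relative to vehicle.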

[5] = NCI Yeast Anticancer Drug Screen. Data for the bub3 strain (AID 167); settings: S. cerevisiae bub3 mutant strain, at 50.0 µM, stronger effect = higher value
Summary of the method: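 In this screen, a yeast mutant lacking normal mitotic checkpoint function is challenged with compound. Relative growth versus vehicle gives the inhibition value.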

[6] = NCI Yeast Anticancer Drug Screen. Data for the mlh1 rad18 strain (AID 175); settings: S. cerevisiae mlh1 rad18 strain growth inhibition; at 50.0 µM; stronger effect = higher value
Summary of the method: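 In this whole-cell yeast screen, a strain with altered DNA damage repair is challenged with compound, and its growth is measured against matched vehicle-treated controls.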

Measured: growth inhibition

CC(=O)OCC(=O)c1ccc(-c2ccccc2)cc1
inactive: [1] 6.55% and 7.65% | [2] -14.8% and 4.5% | [3] 14.1% | [4] 8.35% and -22.8% | [5] 39.9% and 28.6% | [6] 18.8% and 23.9%

CCOC(=O)C(OC1OC(C(=O)OC)C(OC(C)=O)C(OC(C)=O)C1OC(C)=O)c1ccccc1 (stereo not given)
inactive: [1] -10.2% and -20.9% | [2] -5.7% and -8.3% | [3] -13.2% and -11.8% | [4] 0.5% and -29.8% | [5] -6.85% and -17.8% | [6] -33.1% and -35.5%

Cc1ccc(NC2=CC(=O)C(=O)c3ccccc32)cc1
inactive: [1] 30% and 22.6% and 45.2% | [2] 40.7% and 36% and 14.1% | [3] 25% and 26.8% and 32.3% | [4] 5.55% and 8.9% and 30.9% | [5] 25.1% and 26.9% and 54.6% | [6] 15.4% and 60.9% and 33.4%

COc1c2occc2c(OC)c2c(=O)cc(C)oc12
inactive: [1] 20.9% and 2.55% | [2] -2.15% and -27.4% | [3] 16.8% and 9.95% | [4] -0.65% and 8.7% | [5] 7.9% and 5.95% | [6] 22.1% and 9.4%

COc1ccc(C(O)c2nccn2C)c(OC)c1 (stereo not given)
inactive: [1] -17.6% and -23.8% | [2] -3.55% and -10.8% | [3] -0.3% and -6.2% | [4] 14.7% and 10.1% | [5] 20.1% and 21% | [6] 5.35% and -6.35%

C/C(=N\NC(=O)c1ccncc1)c1ccc(F)cc1
inactive: [1] 3.95% and -7.7% | [2] 9.55% and -14.3% | [3] 4.15% and -16.4% | [4] 3.85% and 0.7% | [5] 5.5% and -28.4% | [6] 14.3% and -4.6%

COc1ccc2c(c1OC)CN(C)CCc1cc3c(cc1C(=O)C2)OCO3
inactive: [1] -5.15% and -35.8% | [2] 15.7% and -17.1% | [3] -0.5% and -14.6% | [4] 49.6% and 11.8% | [5] 7.7% and -18.5% | [6] -29.9% and -8.35%

Cc1cc(=O)[nH]c2ccccc12
inactive: [1] 26.6% and 14% | [2] -6.3% and -2.8% | [3] -7.8% and -30.9% | [4] 6.3% and 21.8% | [5] 7.05% and -10.1% | [6] 6.45% and 12.5%

CC(=O)OC1OC(C)C(OC(C)=O)C(OC(C)=O)C1OC(C)=O (stereo not given)
inactive: [1] 6.8% and 1.65% | [2] -4.1% and 1.8% | [3] -5.85% and 11.7% | [4] -0.15% and 4.05% | [5] 4.5% and -4.2% | [6] -15.6% and 10.3%

OC1C(O)C2(c3ccccc3)OC1(c1ccccc1)c1ccccc12 (stereo not given)
inactive: [1] 13.2% and 7.35% | [2] -5.9% and -2.35% | [3] -5.8% and -5.6% | [4] 4.35% and 2% | [5] -0.25% and -1% | [6] -13.5% and -9.9%

Nc1cc2ccc(S(=O)(=O)O)cc2cc1S(=O)(=O)O
inactive: [1] 44.5% and 10.7% | [2] 14.8% and 10.9% | [3] 17.6% and -1.75% | [4] -12.3% and -14.9% | [5] 8.8% and 11.2% | [6] 29.5% and 35.3%

O=C(CCl)NC(Cc1c[nH]c2ccccc12)C(=O)O (stereo not given)
inactive: [1] -7.95% and 9.8% | [2] -50.7% and -0.75% | [3] 1.1% and -0.95% | [4] 23.3% and 14.8% | [5] -10.2% and 8.7% | [6] 4.25% and -1.05%

Cc1ccc2c(c1)P(=O)(O)c1cc(C)ccc1S2(=O)=O
inactive: [1] -0.75% and 4.5% | [2] 11.2% and -2.65% | [3] 6.75% and -4.1% | [4] -1.1% and -1.2% | [5] 0.45% and -9.3% | [6] -1.1% and -0.2%

COc1cc(N)ccc1NC(C)=O
inactive: [1] -5.25% and 0.6% | [2] -13.6% and -12.7% | [3] 4.45% and -35.6% | [4] 18.4% and -41% | [5] -0.9% and -2.55% | [6] 18.8% and -21.4%

COc1ccccc1/C=C/C(=O)O
inactive: [1] 30.8% and 25.7% | [2] -7.85% and 14.2% | [3] -5.2% and -7.85% | [4] -7.8% and -13.9% | [5] 3.95% and 10.9% | [6] -22.4% and 6.65%
